# ChEMBL document CHEMBL4513216, “Probing the Open Global Health Chemical Diversity Library for Multistage-Active Starting Points for Next-Generation Antimalarials” (ACS Infect Dis, 2020)
# Among all 69,000 compounds or so, about 8,600 (12%) showed an effect of 50% or more. The sample as a whole holds a higher share of strong results than the screen did.
# Tested on: Plasmodium berghei
# Assay: Screen against P. berghei liver stage (PbLuc), transformed with Luciferase, at 10uM
# Assay type: functional, HepG2
# Conditions: tested at 10 uM
row,Structure (SMILES),INHIBITION [%]
1,Fc1ccccc1CN1CCCN(c2ccc3cc[nH]c3n2)CC1,70.4
2,O=C(Nc1cccnc1N1CCSCC1)c1ccc2c(c1)OCO2,49.5
3,Cc1ccc(C(O)CNC(=O)NCc2csc(C)n2)cc1 (centres undefined),-34
4,COc1cc(OC)cc(C(=O)Nc2ncnc3c2CCC3)c1,52.4
5,CCc1noc(C(C)N2CCC(C)CC2)n1 (centres undefined),2.97
6,O=C(C1CCCC1)N1C[C@@H](c2ccsc2)[C@@H]2CN(C3CCCC3)CC[C@@H]21,45.2
7,Cc1nc(C)c2c(n1)CCN(C(=O)CC1CC1)CC2,19.9
8,CC(=O)c1ccc(-c2cnn(CC(=O)Nc3ccnn3C)c2)nc1,46.1
9,COc1cc(COCC2CCN(Cc3cccnc3)CC2)cc(OC)c1,5.11
10,Cc1cc(C)c(CNC(=O)C2CCN(c3cnccn3)CC2)c(=O)[nH]1,12.255
11,O=C(NCC1CCCOC1)c1ccc(-c2ccccc2)[nH]c1=O (centres undefined),-29.1
12,CCOCC(=O)N1CCCC2(CCN(c3ccccc3)C2=O)C1 (centres undefined),33.4
13,Cc1nc(COC[C@@]23CCC[C@@H]2CN(CC2CCOCC2)C3)cs1,-5.63
14,Cc1ccc(O)c(CN2CCc3nc(-c4cccnc4)nc(O)c3C2)c1,32.8
15,Cn1ccnc1C(=O)N1CCCC(Cn2cc(CO)nn2)C1 (centres undefined),47.6
16,Cc1cc(C(F)F)nn1CC(=O)NCc1nccn1C,8.32
17,COc1cc(CN(C)C(=O)NCCNC(=O)C2CC2)ccc1SC,52.9
18,CCc1cc(=O)[nH]c(-c2ccc(NC(CO)CC(C)C)nc2)n1 (centres undefined),-27.4
19,CCc1nnc(NC(=O)CCN2CC=C(c3cnn(C)c3)CC2)s1,60.2
20,COC(=O)CNC(=O)CSCc1nc(O)c2c(C)c(C)sc2n1,22.1
21,FC(F)(F)c1ccc(CNC[C@H]2COCc3nc4cccnc4n32)cc1,39.3
22,C1CC(CN2C[C@@H]3C[C@@H](c4nnc(C5CC5)o4)O[C@@H]3C2)CCO1,3.58

row,Structure (SMILES),INHIBITION [%]
1,COCC(=O)N1CC[C@@H](O)[C@@H]1Cc1ccccc1,37.5
2,Cc1ccccc1CN1C[C@H]2CC[C@@H](C1)N(CC1CCC1)C2=O,28.3
3,CC(C)COC(C)C(=O)NCCNS(C)(=O)=O (centres undefined),2.29
4,COc1cccc(OC)c1C(C(=O)O)N(C)Cc1c(C)n[nH]c1C (centres undefined),53.3
5,Oc1cc(-c2nccs2)nc(C2CCN(Cc3cccs3)CC2)n1,2.55
6,Cc1cc(CN2Cc3ccccc3CC2c2nnc(C)o2)on1 (centres undefined),-8.3
7,Cc1cc(C(=O)N2CCCC2c2nc(O)cc(C(C)C)n2)on1 (centres undefined),51.5
8,Nc1cc(-c2cc[nH]n2)nc(N2CCCC2)n1,20.5
9,CS(=O)(=O)c1cncnc1C1CCCN(C(=O)Nc2ccc(F)cc2)C1 (centres undefined),-18.555
10,CC(NCc1ccc(Cl)o1)c1nnc2n1CCCC2 (centres undefined),15.1
11,CN(Cc1cc(C2CC2)[nH]n1)C(=O)c1cnn2ccn(C)c12,14.9
12,CCN(CC1CCCO1)C(=O)Nc1cccc(Cl)c1OC (centres undefined),26.4
13,COC(=O)c1ncccc1N1CCCCC1,89.1
14,CC(Cc1ccccc1F)C(=O)Nc1ccc(OCCC(N)=O)cc1 (centres undefined),-8.92
15,NC(=O)N1CCC2(CC1)CC(=O)N(CC1CCCO1)c1ccccc12 (centres undefined),54.3
16,CNc1cc(C)nc(-c2cc(NC)nc3[nH]ccc23)n1,-8.51
17,c1cnnc(N[C@@H]2CC[C@@H]3CN(Cc4c[nH]c5ccccc45)C[C@@H]32)c1,31.6
18,CSc1ccc(-c2nc(CN3CCC(NC(C)=O)C3)c(C)o2)cc1 (centres undefined),66.8
19,Cc1ccc(F)cc1S(=O)(=O)NCc1cccnc1N(C)C,49.3
20,COc1ccc(-c2cnc3c(c2)CN(C2CC2)C(=O)CCN3)cc1,7.09
21,CN1CCC/C1=N\S(=O)(=O)c1ccc(NC(=O)c2cccs2)cc1,23.4
22,Cc1cccc(C(=O)N2CCCN(CCCSCC#N)CC2)c1,59.2

row,Structure (SMILES),INHIBITION [%]
1,CCOCC1CN(S(=O)(=O)c2ccccc2)Cc2nccn2C1 (centres undefined),34
2,CN(Cc1ccc2c(c1)OCCO2)Cc1nc2c(cnn2C)c(=O)[nH]1,59.4
3,Cc1nnsc1C(=O)N1CCCC(n2nnc3cc(F)ccc32)C1 (centres undefined),52
4,O=C(Nc1c(N2CCCC2)cccc1N1CCCC1)c1cnccn1,48
5,CS(=O)(=O)NCC1CCCCN1C(=O)Nc1cccnc1N1CCCC1 (centres undefined),34.7
6,Cc1cccc(N2N=C(C(=O)NC(C)Cn3cccn3)CCC2=O)c1 (centres undefined),50.5
7,CCN(Cc1noc(CC(C)C)n1)Cc1ccccc1C(=O)O,58.2
8,COc1cccc(OCCCc2cncc(C(N)=O)c2)c1,-10.3
9,Cc1c[nH]nc1C1CN(c2ncccn2)CCO1 (centres undefined),14.575
10,Cc1cc(C(=O)Nc2ccc3oc(=O)n(CCN(C)C)c3c2)c(C)o1,69.7
11,c1cnn(CCNCc2ccc(N3CCCCC3)cc2)c1,-10.8
12,CN1CCCC(Cc2cc(N(C)C)ncn2)C1 (centres undefined),38.7
13,CC[C@@H](C)[C@@H](N)C(=O)Nc1cccc(-c2cnc(N(C)CCO)nc2)c1,8.53
14,CNC(=O)c1cn[nH]c1C1(C)CCCN(CC2(O)CCCCC2)C1 (centres undefined),29.2
15,COc1cc(C(=O)N(Cc2cnn(C)c2)C(C)C)ccc1C,14.1
16,COc1cccc(C(=O)N2CCc3ncnc(C)c3CC2)c1,-34.9
17,Cc1nn(CCNc2ncnc3c2NC(=O)CN3)c(C)c1Cl,42.4
18,CN(CCc1ccccn1)C(=O)CCC1CCCN(S(C)(=O)=O)C1 (centres undefined),15.3
19,NC(=O)c1ccc(OCCCN2CCC3(CC2)OCCCC3O)cc1 (centres undefined),47.6
20,Cc1nc(CN2CCCC(NCc3ccsc3)C2)no1 (centres undefined),20.1
21,Cc1noc(C)c1C(=O)NCCSCc1cccs1,29.5
22,CCc1noc(CN2CCCC(Cn3nc(C)nc3C)C2)n1 (centres undefined),18.2

row,Structure (SMILES),INHIBITION [%]
1,CCOc1ccc(OCCN2CCC(N3CCNC3=O)CC2)cc1,81.8
2,CC(=O)N1CCCN(C(=O)NCCOc2ccc3c(c2)CCC3)CC1,35.15
3,Cn1cnc2c1C(C(=O)N1CCOCC1)N(C(=O)c1ccccc1)CC2 (centres undefined),-31.6
4,CN(C)c1cnn(CC(=O)N2CCN(Cc3cccs3)CC2)c(=O)c1,65.7
5,CS(=O)(=O)NCCCNc1ccc(C(F)(F)F)cc1C#N,72.6
6,CCCc1noc(C2CC(=O)N(CCN(C)C)C2)n1 (centres undefined),20.9
7,CN1CCN(c2ccccc2NC(=O)NCCc2ccc(O)cc2)CC1,35.1
8,COC[C@]1(O)CCN(C(=O)c2ccc(CN(C)C)o2)CC1(C)C,76.5
9,CN(C)c1ncccc1CNS(=O)(=O)c1ccc(C(N)=O)cc1,-3.2
10,O=C(Cc1ccsc1)N1C[C@@H]2OCCN(CC3CC3)[C@@H]2C1,31.4
11,CC(=O)N(Cc1ncc(C)o1)C1CCN(CCOc2ccccc2)C1 (centres undefined),8.31
12,Cn1cnnc1C1CCCN(C(=O)c2cc(Cl)c(Cl)n2C)C1 (centres undefined),-10.1
13,CN(C)c1nc2n(c(=O)n1)CCN2C(=O)Nc1ccc(Cl)cc1,-25.5
14,CC(C)=CCN1CC2(CCN(Cc3ncc[nH]3)CC2)CC1=O,4.82
15,NC1(C(=O)NCC2CCCN(Cc3cccc4nonc34)C2)CCC1 (centres undefined),62.8
16,Cc1nc(CN2CCC3(CCCN(Cc4ccncc4)C3)C2=O)cs1 (centres undefined),-36.9
17,O=C(O)c1cccc(CN2CCCC(Cc3ccn[nH]3)C2)c1 (centres undefined),-0.05
18,NC(=O)Cn1cc(NC(=O)N2CCC(c3ccccc3)CC2)cn1,31.65
19,Cn1cc(C(=O)NCc2cncc3c2CCN(CC2CC2)C3)cn1,28.5
20,CSC(C)C(=O)N(C)C1CCN(c2ccc(Cl)cc2)CC1 (centres undefined),35.5
21,CN(Cc1ccccc1)S(=O)(=O)N1C[C@@H](C(=O)O)[C@H](C2CC2)C1,61.8
22,Cc1cc(=O)c(C(=O)N2CCN(C)c3ccccc3C2)c[nH]1,43.9

row,Structure (SMILES),INHIBITION [%]
1,Cc1ncnc2c1CCN(C(=O)c1ccnnc1)CC2,60.1
2,CN(C)CC1CN(Cc2cc(Cl)cc3cccnc23)CCO1 (centres undefined),23.4
3,Fc1ccc(Br)c(NCc2nnsc2Cl)c1,43.1
4,CN(CCCNC(=O)c1ccccc1OCC(N)=O)CC(F)(F)F,-52.1
5,O=C(c1cccc(F)c1)N1CCC2(CC1)CC(N1CCOCC1)C2,1.34
6,COc1ccc(CN2CCn3cc(Cn4cccn4)nc3C2)cc1,7.9
7,Cc1nc(C2CCCN(C(=O)c3ccncc3)C2)c2sccn12 (centres undefined),35.2
8,CC(C)c1cnc(CN2CCCC(c3cc(C(N)=O)[nH]n3)C2)o1 (centres undefined),-0.113
9,Cc1c(C(=O)N[C@@H]2CC[C@@H](N3CCCC3)[C@@H]2O)[nH]c2ccc(F)cc12,29.5
10,CN(Cc1ccco1)[C@@H]1CN(C(=O)c2ccnnc2)C[C@@H]2CCCO[C@@H]21,18.5
11,OCCn1nccc1C1CCN(CCOc2ccccc2F)CC1,27.8
12,O=C(CNC(=O)Nc1cccc(Cl)c1SC(F)F)NC1CC1,29.5
13,Cn1cc2c(n1)C(CNCc1ccco1)OCC2 (centres undefined),15.4
14,CC(O)CN1CCN(C(=O)c2cc3ccccc3c(=O)[nH]2)CC1 (centres undefined),-3.95
15,Cc1cc(C(F)(F)F)nc(CNC(=O)CCC2CCCCN2C)n1 (centres undefined),38.7
16,CCCC(=O)N1CCC(Cc2ccccc2-c2ccccc2)(C(N)=O)C1 (centres undefined),-31
17,Cc1cc(C2CCCN2C(=O)NCc2cccnc2)on1 (centres undefined),55
18,CSc1ccccc1C(=O)N1CCOC(CCN(C)C)C1 (centres undefined),12.1
19,Cc1nc(CN2CCCN(CCOc3cccc(C#N)c3)CC2)no1,20.1
20,Cc1ncc2c(n1)CCN(CCCc1nc3ccccc3o1)C2,-65.2
21,O=C1N(c2cccnc2)CCC12CCCN(Cc1cccnc1)C2 (centres undefined),-52.3
